Values joined by “and” are separate entries in the source; they are usually repeats but may differ in a detail not shown here. Identical values can stand only once. Records with an inconclusive call do not appear. A call without a number means that no potency is given here. Some compounds were tested as several samples or in several runs, with calls that do not always agree. Active and inactive are the calls of the source. Calls follow the shape of the dose curve; as a rule, active = well fitted curve in the direction sought with a large enough effect in the repeat runs; inconclusive = weak or mixed curves; inactive = no such curve, though single readings can be large; an effect the other way counts as inactive or inconclusive.
How the values were obtained:
[1] = A CellTox Green Cytotoxicity Assay to monitor cytotoxicity in HepG2 cells - 0 hour (AID 1224882); conditions: CellTox Green fluorescence; series mostly up to 76.8 µM; also: nearly all actives have a fitted effect of over 35% in size
In short: (§1)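 Real-time, homogeneous cytotoxicity readout: dead-cell DNA staining by CellTox Green in HepG2 monolayers, fluorescence measured at timed intervals up to 40 h of continuous compound exposure.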

[2] = A CellTox Green Cytotoxicity Assay to monitor cytotoxicity in HepG2 cells - 32 hour (AID 1224883); conditions: CellTox Green fluorescence; series mostly up to 76.8 µM; also: nearly all actives have a fitted effect of over 50% in size
In short: as §1

[3] = A CellTox Green Cytotoxicity Assay to monitor cytotoxicity in HEK293 cells - 8 hour (AID 1224884); conditions: CellTox Green fluorescence; series mostly up to 76.8 µM; also: nearly all actives have a fitted effect of over 35% in size
In short: (§2)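 Cytotoxicity was tracked continuously in HEK293 cells by a DNA-binding dye excluded from viable cells. Compounds were transferred in DMSO 5 h after seeding; fluorescence was recorded at intervals up to 40 h.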

[4] = qHTS RealTime-Glo MT Cell Viability Assay in HEK293 cells - 24 hour (AID 1224886); conditions: RealTime-Glo luminescence; series mostly up to 76.8 µM; also: nearly all actives have a fitted effect of over 50% in size
In short: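 Viability tracked continuously by luminescence as live cells reduce a prosubstrate for NanoLuc; HEK293 cells preincubated 5 h, compound-treated at 37 C, and read at 0, 8, 16, 24, 32 and 40 h.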

[5] = qHTS RealTime-Glo MT Cell Viability Assay in HEK293 cells - 8 hour (AID 1224887); conditions: RealTime-Glo luminescence; series mostly up to 76.8 µM; also: nearly all actives have a fitted effect of over 50% in size
In short: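 Nonlytic bioluminescent viability monitoring. HEK293 at 600 cells/well with reagent; 5 h settle; compound transfer by pintool; plates held at 37 C and read at set time points.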

[6] = A CellTox Green Cytotoxicity Assay to monitor cytotoxicity in HEK293 cells - 16 hour (AID 1224888); conditions: CellTox Green fluorescence; series mostly up to 76.8 µM; also: nearly all actives have a fitted effect of over 35% in size
In short: as §2

[7] = qHTS RealTime-Glo MT Cell Viability Assay in HepG2 cells - 0 hour (AID 1224889); conditions: RealTime-Glo luminescence; series mostly up to 76.8 µM; also: nearly all actives have a fitted effect of over 50% in size
In short: (§3)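 Viability was tracked continuously by NanoLuc luminescence from prosubstrate reduced by living HepG2 cells, at successive time points over 40 h of compound exposure. Cells with reagent were preincubated 5 h at 37 °C before compound addition.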

[8] = qHTS RealTime-Glo MT Cell Viability Assay in HepG2 cells - 16 hour (AID 1224885); conditions: RealTime-Glo luminescence; series mostly up to 76.8 µM; also: nearly all actives have a fitted effect of over 50% in size
In short: as §3

[9] = A CellTox Green Cytotoxicity Assay to monitor cytotoxicity in HepG2 cells - 8 hour (AID 1224890); conditions: CellTox Green fluorescence; series mostly up to 76.8 µM; also: nearly all actives have a fitted effect of over 45% in size
In short: as §1

[10] = qHTS assay to identify small molecule antagonists of the estrogen receptor alpha (ER-alpha) signaling pathway using the BG1 cell line in the presence of 0.1 nM 17-beta-estradiol - cell viability counter screen (AID 1259241); conditions: VM7Luc4E2 (BG1) viability, CellTiter-Fluor protease, 22 h, 0.1 nM estradiol agonist added; series mostly up to 92.4 µM; also: nearly all actives have a fitted effect of over 40% in size
In short: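 The cell line endogenously expresses full-length ER-alpha and carries four EREs driving luciferase. Cells are cultured 5 days hormone-free, treated 22 hr with compounds and 0.1 nM estradiol, then viability is read by fluorescence.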
Potency is read from the fitted curve at half-maximal effect.

SMILES | Potency [1] | Potency [2] | Potency [3] | Potency [4] | Potency [5] | Potency [6] | Potency [7] | Potency [8] | Potency [9] | Potency [10]
CCCOCC(=Nc1ccc(Cl)cc1C(F)(F)F)n1ccnc1 | inactive | 43.6 µM (active) | 54.9 µM (active) | 43.6 µM (active) | 43.6 µM (active) | 54.9 µM (active) | inactive | – | – | –
Cc1cc(SCc2sc(-c3ccc(C(F)(F)F)c(F)c3)nc2C)ccc1OCC(=O)O | inactive | inactive | inactive | – | – | – | inactive | inactive | inactive | –
N#CC(Cl)Cl | 1.51 µM (active) | inactive | inactive | – | inactive | inactive | inactive | inactive | 1.51 µM (active) | inactive
Oc1cccc(-c2ccccc2)c1 | inactive | inactive | inactive | – | – | inactive | inactive | inactive | inactive | inactive
C[C@]12CC[C@H]3[C@@H](CCC4=CC(=O)CC[C@@]43C)[C@@H]1CC[C@@H]2O | inactive | inactive | inactive | 54.6 µM (active) | inactive | inactive | 21.7 µM (active) | – | inactive | inactive
CC[C@H]1C[C@@H]2C[C@H]3c4[nH]c5ccc(OC)cc5c4CCN(C2)[C@@H]13 | inactive | 54 µM (active) | inactive | – | – | inactive | inactive | inactive | inactive | –
CC(C)CBr | inactive | inactive | inactive | inactive | inactive | inactive | inactive | – | inactive | –
[Cd+2].[Cl-].[Cl-] | inactive | 22.1 µM (active) and 24.5 µM (active) | inactive | – | inactive | inactive | inactive | inactive | inactive | inactive
Oc1c(Br)c(Br)c(Br)c(Br)c1Br | inactive | inactive | inactive | – | – | inactive | inactive | inactive | inactive | inactive
O=S(=O)(c1ccc(Cl)cc1)c1ccc(Cl)cc1 | inactive | inactive | inactive | – | – | inactive | inactive | inactive | inactive | inactive
COC(=O)N(C(=O)N1COC2(C(=O)OC)Cc3cc(Cl)ccc3C2=N1)c1ccc(OC(F)(F)F)cc1 (configuration not stated) | inactive | inactive | inactive | – | – | inactive | inactive | inactive | inactive | inactive
CC(=[OH+])/C=C(/C)[O-].CC(=[OH+])/C=C(\C)[O-].CC(=[OH+])/C=C(\C)[O-].[Al] | inactive | inactive | inactive | inactive | inactive | inactive | inactive | – | inactive | –
N#C/C=C/C#N | inactive | inactive | inactive | – | – | inactive | – | inactive | inactive | inactive
COc1ccc(OC)c(C=O)c1 | inactive | inactive | inactive | – | – | inactive | inactive | inactive | inactive | inactive
CCOC(=O)C1(c2ccccc2)CCN(CCC(C#N)(c2ccccc2)c2ccccc2)CC1 | inactive | inactive | inactive | inactive | inactive | inactive | inactive | – | inactive | inactive
CC(=O)[O-].CC(=O)[O-].[Hg+2] | inactive | 1.74 µM (active) | 43.6 µM (active) | – | 2.19 µM (active) | 24.5 µM (active) | 30.9 µM (active) | 2.45 µM (active) | 3.09 µM (active) | 17.2 µM (active)
CC(C)OS(C)(=O)=O | inactive | inactive | inactive | inactive | inactive | inactive | inactive | – | inactive | –
Clc1ccc(-c2ccc(Cl)c(Cl)c2Cl)c(Cl)c1Cl | inactive | inactive | inactive | – | inactive | – | inactive | inactive | – | –
CCOC(=O)OC1=C(c2cc(C)ccc2C)C(=O)NC12CCC(OC)CC2 (configuration not stated) | inactive | inactive | inactive | inactive | inactive | inactive | inactive | – | inactive | inactive
N#CCCO | inactive | inactive | inactive | inactive | inactive | inactive | inactive | – | inactive | inactive
CC1(C)[C@H](C(=O)O[C@H](C#N)c2cccc(Oc3ccccc3)c2)[C@@H]1/C=C(\Cl)C(F)(F)F | inactive | inactive | inactive | – | – | inactive | inactive | inactive | inactive | –
Oc1ccc(C2(c3ccc(O)cc3)c3ccccc3-c3ccccc32)cc1 | inactive | 61.6 µM (active) | inactive | – | – | inactive | inactive | 49 µM (active) | inactive | –
Cc1cc(Cl)ccc1O[C@H](C)C(=O)O | inactive | inactive | – | inactive | – | inactive | inactive | inactive | inactive | inactive
CC(C)N1C(=O)N(c2ccccc2)CSC1=NC(C)(C)C | inactive | inactive | – | 19.5 µM (active) | – | inactive | inactive | inactive | inactive | inactive
COCC(=O)N(c1c(C)cccc1C)[C@H](C)C(=O)OC | inactive | inactive | – | inactive | inactive | inactive | inactive | inactive | – | inactive
Cc1cc(C)c(C2=C(OC(=O)CC(C)(C)C)C3(CCCC3)OC2=O)c(C)c1 | inactive | inactive | – | inactive | inactive | inactive | inactive | inactive | – | inactive
CC(C)(c1ccc(O)c(-c2ccccc2)c1)c1ccc(O)c(-c2ccccc2)c1 | inactive | 49 µM (active) | – | 21.9 µM (active) | 21.9 µM (active) | – | inactive | 49 µM (active) | – | –
CN(CCCC(O)c1cccnc1)N=O (configuration not stated) | inactive | inactive | – | inactive | inactive | inactive | inactive | inactive | – | inactive
CC(C)CC(C)(c1ccc(O)cc1)c1ccc(O)cc1 | inactive | 43.8 µM (active) | – | 43.8 µM (active) | 43.8 µM (active) and inactive | – | inactive | – | inactive and 49 µM (active) | inactive
